High-throughput results (PubChem)
Shown are actives, neighbours in structure and some others; about 22% of the full set was active somewhere.
Measles CPE – protection of cells from measles virus; Measles virus-infected cells, CPE protection, absorbance; actives 1.5% (n = 140,000); AID 841; protection (pct of control), % at 4 µM; in the data active means protection mostly above about 24%, no sharp cut-off; inactive means mostly below about 26%
CYP2C19 activ – activators of human cytochrome P450 2C19 | P33261 | recombinant CYP2C19, luciferin-H EGE luminescence; hits give high values; 0 = fully inhibited enzyme, 1 = untreated enzyme | activation factor at 5 µM | 96,000 tested, under 10 active | AID 1025;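 active means activation factor of at least 2 at 5 µM in the primary screen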
CYP2C9 inhib – blocks human cytochrome P450 2C9 | AID 777 | inhibition, % at 5 µM | actives 20% (n = 96,000) | CYP2C9 Supersomes, luciferin-H conversion, luminescence | P11712;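 active means blocking of liver enzyme CYP2C9 beyond about 50% at 5 µM, limit read from the data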
Target sequence (P11712 whole entry, looked up): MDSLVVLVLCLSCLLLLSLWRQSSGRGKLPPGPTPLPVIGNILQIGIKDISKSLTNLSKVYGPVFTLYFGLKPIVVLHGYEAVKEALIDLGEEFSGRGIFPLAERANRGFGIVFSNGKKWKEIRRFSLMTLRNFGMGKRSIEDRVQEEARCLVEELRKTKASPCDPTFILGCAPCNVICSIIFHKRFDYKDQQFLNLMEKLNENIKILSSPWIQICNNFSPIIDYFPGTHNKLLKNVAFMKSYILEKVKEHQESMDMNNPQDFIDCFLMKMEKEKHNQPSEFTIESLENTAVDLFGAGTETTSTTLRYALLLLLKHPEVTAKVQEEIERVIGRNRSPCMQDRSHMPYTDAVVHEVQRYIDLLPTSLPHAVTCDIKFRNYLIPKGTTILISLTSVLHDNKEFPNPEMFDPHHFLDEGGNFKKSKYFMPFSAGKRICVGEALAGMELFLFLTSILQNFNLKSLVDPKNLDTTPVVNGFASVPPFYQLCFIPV
CYP2C9 activ – CYP2C9 (human) activation. P11712. recombinant CYP2C9, luciferin-H conversion, luminescence; hits give high values; factor 1 = untreated enzyme, 0 = blocked. activation factor at 5 µM. actives 1.4% (n = 96,000);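 active means activation factor of 2 or more for CYP2C9 at a 5 µM dose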
CYP2C19 inh – blocks human cytochrome P450 2C19. inhibition, % at 5 µM. CYP2C19 Supersomes, luciferin-H EGE luminescence, 30 min. P33261. actives 21% (n = 96,000). AID 778;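 active means CYP2C19 inhibition above a set limit at 5 µM in the primary screen, cut at about 50% in these data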
Numbers stand for hits; i = inactive; nt = not tested or not shown.

SMILES | Measles CPE | CYP2C19 activ | CYP2C9 inhib | CYP2C9 activ | CYP2C19 inh
CCOc1ccc(CCNS(=O)(=O)c2cnc[nH]2)cc1OCC | i | i | 93.8 | i | 67.8
C=CCNc1ncnc2c1[nH]c1ccc(Cl)cc12 | i | i | 63.7 | i | i
CCc1ccccc1NC(=O)Cn1nnc(-c2cccnc2)n1 | i | i | i | i | 96
COc1ccc(OC)c(N2C(=O)CC(Cc3cc(C)cc(C)c3)C2=O)c1 (configuration not stated) | i | nt | nt | nt | nt
CC(=O)Nc1cc(C(C)(C)C)c(O)c(C(C)(C)C)c1 | i | i | 88.4 | i | i
CCCCOc1ncnc2c1[nH]c1ccccc12 | i | i | i | i | i
Cc1ccc(NC(=O)CSc2nc(-c3ccco3)cc(C(F)(F)F)n2)cc1C | i | nt | nt | nt | nt
COc1ccc(F)cc1CN1CCN(C(=O)CCC(=O)Nc2nnc(C(C)C)s2)CC1 | i | i | i | i | i
CCOc1ccc(-n2cc(-c3ccccc3)c3c(SC(C)C(=O)OC)ncnc32)cc1 (configuration not stated) | 19 | nt | nt | nt | nt
CCCCOc1ccc(OCCNS(=O)(=O)N(C)C)cc1 | i | i | i | i | 54
COC(=O)c1cc(NS(=O)(=O)c2ccc3c(c2)CCC(=O)N3)cc(C(=O)OC)c1 | i | i | 56.8 | i | 68.3
Brc1ccc(-c2nnc(-c3ccco3)o2)cc1 | i | i | i | i | i
COCCn1nnnc1C(C(C)C)N1CCN(C(=O)c2ccco2)CC1 (configuration not stated) | i | i | i | i | i
O=C(CCC(NC(=O)OCc1ccccc1)C(=O)OCc1ccccc1)NCC(=O)OCc1ccccc1 (configuration not stated) | i | nt | nt | nt | nt
N#Cc1c(NC(=O)CSc2ncn[nH]2)sc2c1CCCCC2 | i | i | 71 | i | i
COC(=O)c1cc(NS(=O)(=O)c2ccc(N3CCCCC3)c([N+](=O)[O-])c2)cc(C(=O)OC)c1 | i | i | i | i | i
Cc1nn(Cc2c(Cl)cccc2Cl)c(C)c1C(=O)NCc1ccc(C)n1C | i | i | i | i | i
O=C1CCC(=O)N1OCCCOc1ccc2c(c1)CCC2 | i | i | i | i | i
Cc1nonc1NC(=O)c1ccc(Cl)c(S(=O)(=O)N2CCCCC2)c1 | i | i | i | i | 68
CCN(CC)c1ncccc1C(=O)NCc1cccs1 | i | i | 64.7 | i | 98.8
OCc1cn(-c2ccccc2)nc1-c1ccc2c(c1)OCCO2 | i | i | i | i | i
CCC(NS(=O)(=O)c1ccc(C)cc1)C(=O)N1CCC2(O)CCCCC2C1 (configuration not stated) | i | i | i | i | i
O=C(CCC1=NS(=O)(=O)c2ccccc2N1)NC1CCCCCCC1 | i | i | i | i | i
O=S1(=O)c2ccccc2N=NN1Cc1cc(Cl)cc(Cl)c1 | i | i | 54 | i | i
C=CCSc1nc(Oc2ccccc2)c2sccc2n1 | i | i | i | i | 54
SMILES | Measles CPE | CYP2C19 activ | CYP2C9 inhib | CYP2C9 activ | CYP2C19 inh
NC(=O)c1ccsc1NC(=O)c1nc(-c2ccccc2)n(-c2ccccc2)n1 | i | i | 61 | i | i
COc1ccc(C(=O)OCC(=O)NCc2ccco2)cc1OC | i | i | i | i | i
COC(=O)c1n[nH]c2ccccc12 | i | i | i | i | i
Cc1cc(C(=O)CSc2n[nH]c(N)n2)c(C)n1-c1cccc(F)c1 | i | i | 52 | i | 90
CCOC(=O)c1c(-c2cccs2)csc1NC(=O)COC(=O)c1c(C)noc1C | i | i | 87 | i | i
CCOC(=O)c1c(C)nc2c(c1-c1cc(OC)ccc1OC)C(=O)c1ccccc1-2 | i | i | i | i | i
O=C(NC1CCCCC1)C1CCCN1S(=O)(=O)c1cccc2nsnc12 (configuration not stated) | i | i | 53.6 | i | i
C=CCn1c(=NC(=O)CN2C(=O)CCC2=O)sc2cccc(OC)c21 | i | i | i | i | i
CC1(C)Cc2c(c(-c3ccccc3Cl)[nH]c(=O)c2C#N)CO1 | 28.1 | i | i | i | 92.3
Oc1ccccc1C=Nc1ccccc1-c1nc2ccccc2[nH]1 | 58 | nt | nt | nt | nt
COC(=O)C1=C(C)NC2=C(C(=O)CCC2)C1c1cn(Cc2ccc(Cl)cc2Cl)nc1-c1ccccc1 (configuration not stated) | i | i | 73 | i | 53
COc1cccc(OC)c1C(=O)N1CCN(S(=O)(=O)c2ccc(C)cc2)CC1 | 42.4 | i | i | i | i
O=C(O)c1ccccc1O | 42.7 | nt | nt | nt | nt
CCOC(=O)c1cnc2c(cnn2C)c1NCCC(O)C(F)(F)F (configuration not stated) | i | i | i | i | i
CCSC(C)CC1C/C(=N/O)c2c(CC)noc2C1 (configuration not stated) | i | i | 94 | i | 90
NC(=O)C1CCN(CC(=O)Nc2ccccn2)CC1 | i | i | i | i | i
Cc1ccc(C)c(NC(=O)c2ccccc2Sc2ccc([N+](=O)[O-])cc2Cl)c1 | i | nt | nt | nt | nt
CCOC(=O)Cn1c(=NC(=O)c2cccs2)sc2cc(C(=O)OC)ccc21 | i | nt | nt | nt | nt
CCn1ncc2c1C(=O)NC1c3ccccc3C(=O)N21 (configuration not stated) | i | i | i | i | i
CCc1cc2cc3c(cc2nc1SCC(=O)Nc1nnc(C)s1)OCCO3 | i | i | 59 | i | i
COc1cccc(OC)c1OCCCCN1CCCC1 | i | i | i | i | i
O=C(NCCN1CCOCC1)c1ccncc1 | i | i | i | i | 81.3
O=C1[C@@H]2C(c3ccccc3Cl)=NO[C@@H]2C(=O)N1Cc1ccccc1 | i | i | 73 | i | 99
O=C(Nc1nccc(-c2cccs2)n1)c1ccccc1Cl | i | i | i | i | i
CCOC(=O)NC(Nc1nnc(C)s1)(C(=O)OCC)C(F)(F)F (configuration not stated) | i | i | i | i | i
SMILES | Measles CPE | CYP2C19 activ | CYP2C9 inhib | CYP2C9 activ | CYP2C19 inh
CN(C)S(=O)(=O)N1CCN(C(=O)c2cccc(Br)c2)CC1 | i | i | i | i | i
COc1ccc2c(Cl)c(C(=O)NN)sc2c1 | i | i | 56 | i | 82
CC(=O)N1N=C(c2cccc([N+](=O)[O-])c2)OC1c1ccc(Cl)cc1Cl (configuration not stated) | i | i | 77.7 | i | 73.3
CCOC(=O)C1CCN(S(=O)(=O)c2cccc(-c3cn4ccccc4n3)c2)CC1 | i | i | i | i | i
Cc1cccc(NS(=O)(=O)c2cc(C(=O)N3CCN(C)CC3)ccc2C)c1 | i | i | i | i | i
CC(=O)c1cccc(Nc2cc(C)nc3c(C)cc(C)cc23)c1 | i | nt | nt | nt | nt
Cc1ccc2oc(=O)c3cnn(CC(=O)N(CCCN4CCOCC4)Cc4ccco4)c3c2c1 | i | nt | nt | nt | nt
